Compound activity: PubChem BioAssay, Broad Institute
In the library only some 1.8% were active in any assay of this set; here they are far more common.
EWS-Fli block = inhibitors of EWS/Fli oncoprotein transcriptional activity | A673 NR0B1-luciferase reporter, viability-normalised | inhibition, % at 12.6 µM | actives 0.67% (n = 350,000);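 active means mean inhibition of at least 50% after viability correction, with every replicate also passing that limit; inconclusive means mean reaches 50% but only one of two replicates passes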;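 further: firefly luciferase signal divided by Alamar Blue viability fluorescence both relative to DMSO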
F508del corr = CFTR F508del correction in bronchial cells; actives 0.36% (n = 350,000); activity (quench increase), % at 7.58 µM; AID 720511; CFBE cells, YFP halide quenching; stimulated with forskolin plus potentiator P3; % fluorescence drop versus neutral controls;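 active means mean added fluorescence quench of at least 8% versus neutral control, with both replicates also reaching 8%; inconclusive means only one of the mean or replicate conditions met; inactive means mean below 8% and not both replicates reaching 8%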;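 further: cells transiently co-express mutant CFTR-F508del with the halide-sensitive YFP; corrector assay measuring rescue of mutant channel to the surface after 24 h compound exposure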
LGR2 inh = blocks bursicon-induced cAMP signaling via Drosophila LGR2; HEK293 LGR2, CRE-luciferase, bursicon-stimulated, 4 h; inhibition, % at 9.99 µM; actives 0.35% (n = 380,000); AID 720647;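 active means drop in luminescence signal, shown as inhibition above about 50% in the replicate tests, limit read from the data, passing the limit was not always enough; inconclusive means probably only some replicates passing the limit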;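 further: agonist challenge used bursicon conditioned medium at about half maximal strength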
RAD52 anneal inh = blocks human RAD52 DNA annealing; P43351; recombinant RAD52 DNA annealing, FRET fluorescence; inhibition, % at 18.7 µM; actives 0.46% (n = 360,000);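 active means every replicate showing at least 50% inhibition; inconclusive means mean inhibition at least 50% but not in every replicate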
Target sequence (P43351 whole entry, looked up): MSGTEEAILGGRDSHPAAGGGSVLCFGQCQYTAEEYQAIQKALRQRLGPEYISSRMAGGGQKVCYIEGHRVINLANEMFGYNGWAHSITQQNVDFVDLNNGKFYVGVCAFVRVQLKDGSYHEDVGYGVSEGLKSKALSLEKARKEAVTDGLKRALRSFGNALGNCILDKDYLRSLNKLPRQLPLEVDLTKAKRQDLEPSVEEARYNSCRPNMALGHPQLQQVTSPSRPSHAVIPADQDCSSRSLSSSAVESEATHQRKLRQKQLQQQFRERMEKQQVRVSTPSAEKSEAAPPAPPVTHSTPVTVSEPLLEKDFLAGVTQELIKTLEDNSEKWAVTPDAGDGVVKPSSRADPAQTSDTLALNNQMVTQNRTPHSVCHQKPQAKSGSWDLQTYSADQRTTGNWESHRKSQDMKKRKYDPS
INS-1E GSIS act = GLuc luminescence reporter in INS-1E cells, primary screen for activators of glucose-dependent secretion of insulin; INS-1E GLuc reporter insulin secretion, 2-3 h; activation, % at 16.6 µM; actives 0.61% (n = 370,000);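 active means lowest replicate activation of at least 40%, so every replicate reaches that level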;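 further: 0% = median of neutral control wells and 100% = median of IBMX positive control wells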
RAD54 branch = RAD54 (human) branch migration inhibition. Q92698. RAD54 Holliday junction branch migration, FAM/BHQ fluorescence. inhibition, % at 10.4 µM. actives 0.14% (n = 360,000). AID 602329;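 active means mean normalized replicate activity at least 40 and at least half of replicates scoring 40 or more; inconclusive means only one of the two criteria met; inactive means mean below 40 and under half of replicates reaching 40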;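 further: 0% = median of neutral control wells and 100% = median of positive control wells; inhibitors cause a drop in the FAM fluorescence signal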
DNA binding = counter-screen for Rad54 inhibitors: DNA binding compounds; shares compounds with RAD54 branch; Acridine orange-DNA displacement, fluorescence polarization, 20 min; actives 8% (n = 460); AC50, µM (top dose mostly 35 µM), for inactives: top-dose activity change, negative = DNA binding;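 active means signal drop giving an AC50 within twice the top valid tested concentration of each sample, actives reach about 35 µM in these data; inactive means activity opposite to expected, plus the rest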;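 further: polarization loss reports compound binding to salmon sperm DNA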
DNA binder FP-1 = small molecule DNA binding by fluorescence polarization | shares compounds with EWS-Fli block | salmon sperm DNA acridine orange fluorescence polarization | AC35, µM (series often up to 68 µM), for inactives: at the top dose activity change, negative = DNA binding | actives 2% (n = 640) | AID 720586;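 active means fitted curve reaches a 35% signal fall AC35 below twice the sample's top valid tested dose, actives reach about 48 µM in these data; inactive means the rest, including activity in the rising direction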;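 further: lower polarization ratio signals compound binding to DNA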
DNA binder FP-2 = DNA binding artifact in RAD52 counter-screen; actives 8% (n = 1,000); AID 652128; AC50, µM; Salmon sperm DNA/acridine orange FP displacement; shares compounds with RAD52 anneal inh;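 active means fitted half-maximal concentration for signal loss at or below twice the highest dose tested, in every separate run, actives reach about 64 µM in these data; inconclusive means runs disagree, or flat partial signal loss, or poor fit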
* marks the source's active call; other numbers are inactive results; i = inactive; ? = inconclusive; / = not tested or not shown; ! = a repeat was not active.

SMILES	EWS-Fli block	F508del corr	LGR2 inh	RAD52 anneal inh	INS-1E GSIS act	RAD54 branch	DNA binding	DNA binder FP-2	others
NS(=O)(=O)c1ccc(Nc2nc(-c3ccc4ccccc4c3)cs2)cc1	/	/	-6.3	/	-8.2	-3.4	/	/
c1ccc2c(c1)C1=NCCN1c1ccccc1-2	35.4	11.3*	-35.3	81.7*	5.8	/	/	?
COc1ccc(/C=N/n2c(-c3ccco3)nc3ccccc3c2=O)cc1	/	/	-25.2	-7.6	7.1	1.7	/	/
Cc1cccc(Cn2c(Sc3nc(C)cs3)nc3c2c(=O)[nH]c(=O)n3C)c1	/	/	/	/	/	?	14.3%	/
CN(C)CCNc1ncnc2sc(-c3ccccc3)cc12	-13.8	-0.3	12.1	58.6*	1.5	67.3*	-9.9%	i
Cc1cc(C)c2c(c1)c1nnc(SCCN3CCCCC3)nc1n2C	25.8	1.5	-91.7	85.5*	-6.5	73.1*	7.4%	i
Cc1nc2ccccc2nc1NS(=O)(=O)c1ccc(N)cc1	2.1	-0.3	-6.7	-5.6	-9.8	3.8	/	/
c1ccc(CNc2c3ccccc3nc3ccccc23)cc1	15.4	10.9*	-9.5	83.6*	-6.4	83.4*	28.9µM*	?
CCN(CC)CCNc1ccc(CO)c2oc3ccccc3c(=O)c12	19.8	7.2	-9.1	47.5	/	80.2*	-23.0%	/
CC(=O)Nc1nc2c(s1)CCc1ccccc1-2	/	0.9	-9.5	2.0	-0.7	9.3	/	/
COc1ccc(Nc2nc(NCC3CCCO3)c3ccccc3n2)c(OC)c1 (stereo not drawn)	6.0	-1.1	26.4	54.1*	-11.3	?	4.9%	i
C[C@@H]1CN([C@H](C)CO)S(=O)(=O)c2ccc(C#CC3CC3)cc2O[C@@H]1CN(C)Cc1ccccc1F	61.5*	-2.6	26.3	8.4	-6.8	-7.0	/	/	DNA binder FP-1=-9.5%
c1ccc2c(NCCCN3CCOCC3)c3ccccc3nc2c1	?	10.9*	89.6*	93.3*	0.8	/	/	33.2µM*
Nc1cc2sc(-c3ccc(C(=O)O)cc3)nc2cc1Cl	-16.9	-0.6	?	-13.8	7.8	6.3	/	/
COc1ccccc1Nc1nc(NCCCN(C)C)nc(N)c1[N+](=O)[O-]	-39.1	3.4	2.6	94.7*	-13.9	77.0*	-19.3%	i
Cc1ccc(-c2nc(NCCCN(C)C)c3ccccc3n2)cc1	-14.4	-1.3	-3.0	83.7*	29.9	82.8*	-17.4%	i
COc1ccc(Cc2c(-c3ccc(OC)c(OC)c3)nc3c(C)cc(Br)cn23)c(C)c1	8.1	1.8	0.7	51.9*	-26.5	60.2*	-8.2%	i
C=CCn1c(=O)c2ccccc2n2c(SCC(=O)NCCc3ccccc3)nnc12	/	/	/	/	/	-12.8	/	/
COC(=O)C1=C(C)Nc2nc3ccccc3n2C1c1ccccc1F (stereo not drawn)	29.9	3.6	2.8	-14.8	/	?	-12.5%	/
CCN(CC)Cc1cc(Nc2ccnc3cc(Cl)ccc23)ccc1O	15.8	-2.0	-7.5	87.9*!	8.7	74.7*!	-16.1%	i
COc1cccc(-c2cc3nc(NCCN4CCCC4)n(C)c(=O)c3s2)c1	-23.3	3.6	5.7	89.0*	-4.1	69.8*	-14.0%	i
O=C(CCc1ccccc1)NNC(=O)COc1ccccc1	/	/	16.8	/	22.6	1.8	/	/
Cc1nc2ccccc2c(=O)n1/N=C/c1ccco1	-0.5	-2.3	/	-10.1	/	2.6	/	/
CCc1cnc(N2[C@H](C#N)[C@H](c3ccc(C#Cc4ccccc4F)cc3)[C@H]2CO)s1	52.8*	4.7	19.3	-108.0	0.5	-27.5	/	/	DNA binder FP-1=-5.8%
Cc1ccc2nc(Cl)c3cc(C(=O)NCCCN4CCCC4)sc3c2c1	8.1	1.5	11.7	79.1*	9.4	78.6*	-20.0%	48.5µM*
SMILES	EWS-Fli block	F508del corr	LGR2 inh	RAD52 anneal inh	INS-1E GSIS act	RAD54 branch	DNA binding	DNA binder FP-2	others
COc1ccccc1C(=O)Nc1ccc2c(c1)C(=O)N(C)[C@H]1CC[C@@H](CC(=O)NCc3ccc(Cl)c(Cl)c3)O[C@@H]1CO2	-0.2	-2.4	13.0	-6.1	-0.2	-1.2	/	/
CSC1SCC2C(=O)N(C)C(C(C)C)C(=O)OCC(NC(=O)c3cnc4ccccc4n3)C(=O)NC(C)C(=O)N(C)C1C(=O)N(C)C(C(C)C)C(=O)OCC(NC(=O)c1cnc3ccccc3n1)C(=O)NC(C)C(=O)N2C (stereo not drawn)	16.2	-3.4	99.3*	72.5*	-0.4	/	/	i
O=C1/C(=C\c2ccccc2)CN(C(=O)CCN2CCCCC2)C/C1=C/c1ccccc1	79.7*	-14.7	104.0*	54.7*	-25.8	/	/	i	DNA binder FP-1=1.3%
COc1cc2c(cc1OC)-c1cc3ccc4c(c3c[n+]1CC2)OCO4	-1.4	2.8	-2.4	-437.2	/	-11.0	/	/
Cc1ccc(NC(=S)N=Nc2c(O)[nH]c3ccccc23)cc1	29.0	3.2	0.6	-1.7	2.0	/	/	/
CCc1nc(C)cc2c1sc1ccccc12	9.9	2.3	-32.2	-11.1	15.3	-8.0	/	/
COCC(=O)N1CCCCN2[C@@H](CO)[C@H](c3ccc(C#Cc4ccc(OC)cc4)cc3)[C@@H]2C1	/	-5.1	-1.8	7.2	-11.2	2.5	/	/
O=C(Nc1ccc(Cc2ccncc2)cc1)C1CCC(N2C(=O)C3CC=CCC3C2=O)CC1 (stereo not drawn)	/	/	-5.1	/	-2.0	7.8	/	/
Cn1c(=O)n(CCc2ccccc2)c2ccccc21	-13.8	2.8	1.1	-7.6	14.9	-3.1	/	/
CO[C@H]1CN(C)C(=O)c2ccc(NC(C)=O)cc2OC[C@H](C)NC[C@H]1C	6.8	-2.9	-9.2	0.1	-1.7	1.0	/	/
COc1ccc(OC)c2c(C)cc(NCCN3CCOCC3)nc12	/	/	-10.1	/	9.1	53.8*	-9.9%	/
CN(C)CCCNc1nc2cc(-c3ccccc3)sc2c(=O)n1C	-5.1	0.2	1.9	53.5*	-5.3	?	-15.5%	i
Oc1ccc(Nc2ccnc3cc(Cl)ccc23)cc1	-0.7	2.6	-36.1	-4.2	7.3	58.0*	-11.8%	/
Cc1n[nH]c(=O)c2c(NC(=O)COC(=O)/C=C/c3cccc(C(F)(F)F)c3)oc(C)c12	0.8	4.0	1.6	-9.0	-2.6	/	/	/
Cn1c(NCCN2CCCC2)nc2cc(-c3ccccc3)sc2c1=O	-19.0	-3.3	-25.8	52.4*	/	?	-19.6%	i
COc1ccc(/C=C2\SC(=S)N(CCCC(=O)NNC(=O)c3ccccc3O)C2=O)cc1	76.6*	1.9	8.5	-25.8	-7.2	/	/	/	DNA binder FP-1=3.1%
COc1ccc(C/C(N)=N/OC(C)=O)cc1OC	82.9*	/	-6.3	-0.1	2.8	/	/	/	DNA binder FP-1=-5.1%
NC(=O)c1cccc(-c2ccnc3c2CC(C(=O)NCc2ccco2)O3)c1 (stereo not drawn)	42.9	-0.6	3.0	-0.9	0.0	-8.4	/	/
CC(C)c1ccc(NC(=S)N2CCCC(c3ccc(F)cc3)=N2)cc1	17.1	-4.4	/	-1.2	/	/	/	/
